This note sets out measurements from paper PMC7862700, “An all-to-all approach to the identification of sequence-specific readers for epigenetic DNA modifications on cytosine”.

What all share (experiment): DAPPL (digital affinity profiling via proximity ligation, sequencing); 10 mM Tris-HCl pH 7.5, 50 mM NaCl, 1 mM DTT, 4% glycerol, room temperature, 30 min; GST-TFs on glutathione beads, 16-mer random dsDNA library, 0.1% formaldehyde crosslink after washing; high values mean tight binding
One assay has as its target T1, FEV (Homo sapiens, UniProt Q99581 1-238).
T1 sequence: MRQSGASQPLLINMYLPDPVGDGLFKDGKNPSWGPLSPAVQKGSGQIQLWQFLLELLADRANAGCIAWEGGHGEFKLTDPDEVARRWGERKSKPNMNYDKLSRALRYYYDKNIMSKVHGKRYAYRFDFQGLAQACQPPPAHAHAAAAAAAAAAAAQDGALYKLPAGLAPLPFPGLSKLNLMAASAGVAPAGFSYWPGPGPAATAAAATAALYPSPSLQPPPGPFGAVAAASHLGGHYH
Particulars: protein: recombinant; tags: N-terminal GST; dsDNA, one strand shown. Summed up:
(§1)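 Each value of binding signal is a hexamer's read frequency for a factor divided by the same hexamer's frequency in the tag-only sample. Barcoded, bead-captured GST fusions of human transcription factors made in yeast were pooled with that sample and incubated with 200 nmole of a random double-stranded 16-mer DNA library in Tris/NaCl/DTT/glycerol buffer at room temperature for 30 min. Washing, 0.1% formaldehyde crosslinking, proximity ligation, PCR and Illumina NextSeq500 sequencing followed.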

In a further assay the target is ETV5 (Homo sapiens, UniProt P41161 1-510). Conditions: protein: recombinant; tags: N-terminal GST; dsDNA, one strand shown. Summed up: as §1
The next assay has as its target HSF1 (Homo sapiens, UniProt Q00613 1-529). Conditions: protein: recombinant; tags: N-terminal GST; chain copies: 3; dsDNA, one strand shown. Summed up: as §1
Another assay deals with T2, SPIC (Homo sapiens, UniProt Q8N5J4 1-248).
T2 sequence: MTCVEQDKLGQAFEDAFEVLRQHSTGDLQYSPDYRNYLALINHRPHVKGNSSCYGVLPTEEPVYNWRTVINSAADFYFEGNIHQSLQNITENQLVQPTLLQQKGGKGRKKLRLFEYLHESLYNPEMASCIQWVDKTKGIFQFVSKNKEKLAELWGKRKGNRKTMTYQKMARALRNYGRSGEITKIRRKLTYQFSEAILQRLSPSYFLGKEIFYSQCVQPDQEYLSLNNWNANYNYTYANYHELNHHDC
Particulars: protein: recombinant; tags: N-terminal GST; dsDNA, one strand shown. In a few lines:
as §1

Another assay addresses ELF4 (Homo sapiens, UniProt Q99607 1-663). Conditions: protein: recombinant; tags: N-terminal GST; dsDNA, one strand shown. Summed up:
as §1

In the next assay the target is T3, ELK4 (Homo sapiens, UniProt P28324-2 1-405).
T3 sequence: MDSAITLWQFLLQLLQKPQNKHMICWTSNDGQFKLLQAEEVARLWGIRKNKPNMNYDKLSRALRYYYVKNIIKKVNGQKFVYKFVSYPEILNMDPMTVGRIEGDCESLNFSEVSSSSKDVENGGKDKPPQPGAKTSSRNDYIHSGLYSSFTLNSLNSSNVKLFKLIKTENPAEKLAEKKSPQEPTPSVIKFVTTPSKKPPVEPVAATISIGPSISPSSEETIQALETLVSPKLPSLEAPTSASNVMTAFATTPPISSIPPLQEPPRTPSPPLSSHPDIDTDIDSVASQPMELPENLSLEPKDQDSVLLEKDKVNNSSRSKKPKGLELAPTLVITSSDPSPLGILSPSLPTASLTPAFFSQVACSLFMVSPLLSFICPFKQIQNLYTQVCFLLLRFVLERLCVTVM
Particulars: protein: recombinant; tags: N-terminal GST; dsDNA, one strand shown. Summed up:
as §1

The target of another assay is T4, ETV2 (Homo sapiens, UniProt O00321 1-342).
T4 sequence: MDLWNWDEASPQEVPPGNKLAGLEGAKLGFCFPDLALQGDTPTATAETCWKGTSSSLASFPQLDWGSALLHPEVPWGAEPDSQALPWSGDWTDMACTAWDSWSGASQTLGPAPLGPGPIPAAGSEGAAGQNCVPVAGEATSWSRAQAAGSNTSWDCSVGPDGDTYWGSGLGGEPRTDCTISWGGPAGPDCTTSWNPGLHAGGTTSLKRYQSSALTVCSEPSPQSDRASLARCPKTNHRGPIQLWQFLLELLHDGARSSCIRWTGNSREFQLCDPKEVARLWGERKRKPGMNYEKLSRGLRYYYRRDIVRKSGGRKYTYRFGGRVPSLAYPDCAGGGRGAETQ
Conditions: protein: recombinant; tags: N-terminal GST; dsDNA, one strand shown. In a few lines: as §1

The target in a further assay is T5, ELF3 (Homo sapiens, UniProt P78545 1-371).
T5 sequence: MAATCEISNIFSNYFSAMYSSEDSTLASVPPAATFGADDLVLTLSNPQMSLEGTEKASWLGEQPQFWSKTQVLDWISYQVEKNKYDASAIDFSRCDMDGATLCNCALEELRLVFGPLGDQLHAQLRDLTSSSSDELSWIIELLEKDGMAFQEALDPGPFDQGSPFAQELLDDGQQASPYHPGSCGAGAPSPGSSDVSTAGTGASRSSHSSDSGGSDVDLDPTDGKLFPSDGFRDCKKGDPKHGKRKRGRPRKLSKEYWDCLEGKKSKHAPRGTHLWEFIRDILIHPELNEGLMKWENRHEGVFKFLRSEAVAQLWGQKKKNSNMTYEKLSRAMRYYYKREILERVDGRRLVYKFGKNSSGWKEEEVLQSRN
Conditions: protein: recombinant; tags: N-terminal GST; dsDNA, one strand shown. In a few lines: as §1

The target of another assay is CRX (Homo sapiens, UniProt O43186 1-299). Particulars: protein: recombinant; tags: N-terminal GST; dsDNA, one strand shown. In a few lines: as §1
The target in a further assay is ETV1 (Homo sapiens, UniProt P50549 1-477). Particulars: protein: recombinant; tags: N-terminal GST; dsDNA, one strand shown. Summed up: as §1
Another assay concerns the target T6, ERF (Homo sapiens, UniProt P50548 1-548).
T6 sequence: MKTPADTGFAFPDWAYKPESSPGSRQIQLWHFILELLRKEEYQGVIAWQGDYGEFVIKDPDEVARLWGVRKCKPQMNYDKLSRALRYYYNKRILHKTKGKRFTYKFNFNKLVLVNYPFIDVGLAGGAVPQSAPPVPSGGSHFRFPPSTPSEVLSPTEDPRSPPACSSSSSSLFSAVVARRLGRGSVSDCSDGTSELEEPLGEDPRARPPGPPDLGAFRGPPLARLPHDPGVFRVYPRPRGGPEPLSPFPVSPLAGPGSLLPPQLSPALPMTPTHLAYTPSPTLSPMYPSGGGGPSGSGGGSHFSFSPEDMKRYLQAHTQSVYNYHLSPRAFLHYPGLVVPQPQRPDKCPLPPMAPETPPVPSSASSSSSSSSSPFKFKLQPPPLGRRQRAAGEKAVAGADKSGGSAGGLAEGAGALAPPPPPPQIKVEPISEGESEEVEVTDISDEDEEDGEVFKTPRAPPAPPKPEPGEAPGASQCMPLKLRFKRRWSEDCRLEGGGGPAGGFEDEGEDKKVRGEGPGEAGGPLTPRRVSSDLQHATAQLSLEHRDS
Particulars: protein: recombinant; tags: N-terminal GST; dsDNA, one strand shown. Summed up:
as §1

In a further assay the target is T7, ETV3L (Homo sapiens, UniProt Q6ZN32 1-361).
T7 sequence: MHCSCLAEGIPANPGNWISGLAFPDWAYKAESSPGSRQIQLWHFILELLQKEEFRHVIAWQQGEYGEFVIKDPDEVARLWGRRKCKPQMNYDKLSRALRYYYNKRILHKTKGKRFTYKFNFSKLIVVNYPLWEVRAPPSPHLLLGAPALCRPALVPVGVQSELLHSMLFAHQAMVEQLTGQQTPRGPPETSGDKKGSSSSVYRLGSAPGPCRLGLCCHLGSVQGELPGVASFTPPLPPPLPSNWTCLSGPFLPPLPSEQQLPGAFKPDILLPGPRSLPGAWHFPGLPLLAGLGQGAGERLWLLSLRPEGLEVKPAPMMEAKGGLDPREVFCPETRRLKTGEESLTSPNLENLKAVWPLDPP
Conditions: protein: recombinant; tags: N-terminal GST; dsDNA, one strand shown. In a few lines: as §1

The next assay concerns the target T8, ETS2 (Homo sapiens, UniProt P15036 1-469).
T8 sequence: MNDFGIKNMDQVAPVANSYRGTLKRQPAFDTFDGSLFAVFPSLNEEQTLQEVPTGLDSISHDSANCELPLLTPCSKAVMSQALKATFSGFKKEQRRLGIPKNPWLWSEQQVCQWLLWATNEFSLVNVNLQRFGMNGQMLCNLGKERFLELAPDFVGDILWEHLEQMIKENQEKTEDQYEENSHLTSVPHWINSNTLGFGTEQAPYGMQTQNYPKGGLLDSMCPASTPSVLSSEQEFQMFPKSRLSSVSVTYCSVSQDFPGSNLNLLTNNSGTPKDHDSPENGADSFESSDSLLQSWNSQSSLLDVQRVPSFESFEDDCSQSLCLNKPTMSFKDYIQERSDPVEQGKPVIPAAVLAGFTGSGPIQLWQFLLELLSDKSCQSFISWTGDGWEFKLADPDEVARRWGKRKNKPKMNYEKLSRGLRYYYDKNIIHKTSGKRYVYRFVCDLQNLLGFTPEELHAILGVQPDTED
Conditions: protein: recombinant; tags: N-terminal GST; dsDNA, one strand shown. In a few lines: as §1

A further assay addresses T9, SPDEF (Homo sapiens, UniProt O95238 1-335).
T9 sequence: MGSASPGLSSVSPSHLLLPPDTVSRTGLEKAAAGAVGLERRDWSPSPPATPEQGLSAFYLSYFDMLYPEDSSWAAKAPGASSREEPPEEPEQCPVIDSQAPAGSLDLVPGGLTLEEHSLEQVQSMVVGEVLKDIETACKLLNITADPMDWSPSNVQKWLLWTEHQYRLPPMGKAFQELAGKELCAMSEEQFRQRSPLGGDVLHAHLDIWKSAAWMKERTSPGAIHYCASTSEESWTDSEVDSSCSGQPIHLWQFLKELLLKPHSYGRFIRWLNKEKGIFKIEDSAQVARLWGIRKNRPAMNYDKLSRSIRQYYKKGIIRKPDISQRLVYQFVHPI
Conditions: protein: recombinant; tags: N-terminal GST; dsDNA, one strand shown. In a few lines: as §1

A further assay deals with T10, ETV7 (Homo sapiens, UniProt Q9Y603 1-341).
T10 sequence: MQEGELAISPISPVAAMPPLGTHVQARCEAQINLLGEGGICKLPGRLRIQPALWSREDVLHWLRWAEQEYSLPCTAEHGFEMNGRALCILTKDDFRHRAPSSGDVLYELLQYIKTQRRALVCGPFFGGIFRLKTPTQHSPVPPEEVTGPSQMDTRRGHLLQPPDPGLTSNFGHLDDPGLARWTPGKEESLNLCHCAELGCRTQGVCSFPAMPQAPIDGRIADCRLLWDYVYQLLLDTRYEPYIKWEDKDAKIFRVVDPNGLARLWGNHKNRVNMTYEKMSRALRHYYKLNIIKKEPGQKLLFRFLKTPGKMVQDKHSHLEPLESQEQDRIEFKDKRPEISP
Conditions: protein: recombinant; tags: N-terminal GST; dsDNA, one strand shown. In a few lines:
as §1

The target in another assay is T11, ELF5 (Homo sapiens, UniProt Q9UKW6-2 1-255).
T11 sequence: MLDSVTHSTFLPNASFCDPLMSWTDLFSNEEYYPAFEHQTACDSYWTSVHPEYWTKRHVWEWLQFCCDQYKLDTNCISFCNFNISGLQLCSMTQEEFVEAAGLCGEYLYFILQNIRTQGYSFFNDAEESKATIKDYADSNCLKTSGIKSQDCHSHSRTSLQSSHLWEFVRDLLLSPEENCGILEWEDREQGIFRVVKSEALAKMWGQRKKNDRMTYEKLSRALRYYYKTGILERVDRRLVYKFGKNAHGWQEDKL
Conditions: protein: recombinant; tags: N-terminal GST; dsDNA, one strand shown. In a few lines:
as §1

The target in a further assay is T12, ETV3 (Homo sapiens, UniProt P41162-2 1-143).
T12 sequence: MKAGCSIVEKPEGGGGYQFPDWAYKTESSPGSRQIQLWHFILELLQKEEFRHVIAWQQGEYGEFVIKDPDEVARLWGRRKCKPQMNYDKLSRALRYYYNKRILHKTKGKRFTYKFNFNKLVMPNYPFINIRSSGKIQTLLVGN
Conditions: protein: recombinant; tags: N-terminal GST; dsDNA, one strand shown. Summed up: as §1

A further assay has as its target ETV6 (Homo sapiens, UniProt P41212 1-452). Conditions: protein: recombinant; tags: N-terminal GST; dsDNA, one strand shown. In a few lines: as §1

Chain of ETV1 (P50549 whole entry): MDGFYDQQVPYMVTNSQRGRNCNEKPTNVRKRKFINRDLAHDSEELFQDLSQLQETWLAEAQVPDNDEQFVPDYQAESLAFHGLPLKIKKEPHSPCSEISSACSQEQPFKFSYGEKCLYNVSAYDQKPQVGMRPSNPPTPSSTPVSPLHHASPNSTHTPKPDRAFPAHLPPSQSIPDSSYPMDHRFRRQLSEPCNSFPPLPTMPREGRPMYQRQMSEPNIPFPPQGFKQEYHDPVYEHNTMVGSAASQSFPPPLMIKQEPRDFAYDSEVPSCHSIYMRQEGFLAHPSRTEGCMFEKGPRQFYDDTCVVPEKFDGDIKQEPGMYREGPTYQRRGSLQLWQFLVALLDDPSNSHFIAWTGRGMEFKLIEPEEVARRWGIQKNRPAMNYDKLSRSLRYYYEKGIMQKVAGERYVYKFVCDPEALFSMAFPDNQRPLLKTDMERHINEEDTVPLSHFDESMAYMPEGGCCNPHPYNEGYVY
Chain of HSF1 (Q00613 whole entry): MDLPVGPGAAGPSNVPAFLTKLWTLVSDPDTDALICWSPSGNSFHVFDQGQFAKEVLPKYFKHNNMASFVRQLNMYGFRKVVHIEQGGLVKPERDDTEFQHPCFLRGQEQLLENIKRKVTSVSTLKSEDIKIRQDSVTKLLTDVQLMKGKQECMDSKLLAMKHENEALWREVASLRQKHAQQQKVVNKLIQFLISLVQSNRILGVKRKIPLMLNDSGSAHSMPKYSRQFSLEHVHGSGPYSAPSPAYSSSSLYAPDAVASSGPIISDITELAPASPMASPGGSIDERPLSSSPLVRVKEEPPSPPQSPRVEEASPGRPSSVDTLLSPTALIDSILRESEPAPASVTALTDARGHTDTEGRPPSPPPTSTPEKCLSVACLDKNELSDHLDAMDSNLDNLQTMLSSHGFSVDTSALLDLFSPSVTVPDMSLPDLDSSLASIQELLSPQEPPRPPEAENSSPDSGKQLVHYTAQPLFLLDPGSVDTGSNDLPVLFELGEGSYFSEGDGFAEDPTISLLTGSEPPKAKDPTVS
Chain of ELF4 (Q99607 whole entry): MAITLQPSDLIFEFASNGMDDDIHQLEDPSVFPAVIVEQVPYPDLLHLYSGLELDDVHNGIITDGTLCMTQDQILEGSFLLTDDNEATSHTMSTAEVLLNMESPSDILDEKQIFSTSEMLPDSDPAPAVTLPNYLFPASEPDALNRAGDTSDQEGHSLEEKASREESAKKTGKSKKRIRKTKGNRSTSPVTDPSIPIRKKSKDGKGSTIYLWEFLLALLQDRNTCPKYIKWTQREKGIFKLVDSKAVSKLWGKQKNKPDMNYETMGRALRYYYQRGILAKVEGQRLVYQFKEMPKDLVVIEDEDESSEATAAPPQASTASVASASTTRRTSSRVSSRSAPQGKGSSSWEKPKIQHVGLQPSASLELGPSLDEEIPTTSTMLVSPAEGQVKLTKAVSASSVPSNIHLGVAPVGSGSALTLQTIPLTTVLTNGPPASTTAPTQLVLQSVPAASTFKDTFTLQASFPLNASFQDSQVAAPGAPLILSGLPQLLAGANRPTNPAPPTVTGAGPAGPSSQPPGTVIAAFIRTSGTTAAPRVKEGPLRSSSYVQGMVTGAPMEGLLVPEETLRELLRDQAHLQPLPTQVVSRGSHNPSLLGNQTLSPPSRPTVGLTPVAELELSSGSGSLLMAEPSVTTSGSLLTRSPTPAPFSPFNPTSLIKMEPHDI
Chain of ETV5 (P41161 whole entry): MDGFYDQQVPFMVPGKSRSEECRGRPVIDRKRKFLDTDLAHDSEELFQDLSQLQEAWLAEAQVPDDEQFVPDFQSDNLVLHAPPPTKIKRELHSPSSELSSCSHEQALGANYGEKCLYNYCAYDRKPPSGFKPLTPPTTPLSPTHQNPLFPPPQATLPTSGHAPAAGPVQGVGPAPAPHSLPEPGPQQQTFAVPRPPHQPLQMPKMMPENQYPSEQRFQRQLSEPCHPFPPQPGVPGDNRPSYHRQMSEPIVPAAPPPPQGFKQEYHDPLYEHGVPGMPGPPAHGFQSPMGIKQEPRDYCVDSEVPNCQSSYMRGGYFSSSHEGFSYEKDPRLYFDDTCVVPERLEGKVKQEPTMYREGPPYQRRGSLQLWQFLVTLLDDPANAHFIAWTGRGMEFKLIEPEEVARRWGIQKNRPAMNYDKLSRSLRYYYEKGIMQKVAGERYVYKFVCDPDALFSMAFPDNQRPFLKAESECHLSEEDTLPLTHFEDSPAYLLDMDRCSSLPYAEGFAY
Chain of ETV6 (P41212 whole entry): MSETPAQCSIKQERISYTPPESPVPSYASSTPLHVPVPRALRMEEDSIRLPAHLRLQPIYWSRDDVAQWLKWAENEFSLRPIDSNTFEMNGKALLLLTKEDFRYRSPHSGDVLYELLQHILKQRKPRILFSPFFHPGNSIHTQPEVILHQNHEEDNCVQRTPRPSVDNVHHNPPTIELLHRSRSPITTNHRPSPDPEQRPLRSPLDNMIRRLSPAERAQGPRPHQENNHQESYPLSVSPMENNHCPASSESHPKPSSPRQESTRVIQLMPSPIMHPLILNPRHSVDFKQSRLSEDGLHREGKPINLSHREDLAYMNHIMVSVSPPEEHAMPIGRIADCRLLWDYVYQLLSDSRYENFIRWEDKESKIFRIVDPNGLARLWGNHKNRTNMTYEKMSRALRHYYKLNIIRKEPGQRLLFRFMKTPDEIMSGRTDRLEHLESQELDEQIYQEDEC
Chain of CRX (O43186 whole entry): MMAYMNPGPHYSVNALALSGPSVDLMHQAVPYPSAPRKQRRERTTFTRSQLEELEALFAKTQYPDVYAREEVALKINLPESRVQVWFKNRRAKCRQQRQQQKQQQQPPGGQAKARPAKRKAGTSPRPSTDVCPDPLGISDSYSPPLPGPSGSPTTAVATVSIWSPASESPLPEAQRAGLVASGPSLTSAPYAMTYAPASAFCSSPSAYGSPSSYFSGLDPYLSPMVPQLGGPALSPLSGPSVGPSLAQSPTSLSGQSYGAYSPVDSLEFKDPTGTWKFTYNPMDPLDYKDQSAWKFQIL

As for AAAACT, the binding signal was 1.16 fold enrichment (6-mer frequency, TF over GST control) with FEV; 1.15 fold enrichment (6-mer frequency, TF over GST control) in the assay with ETV5; 1.18 fold enrichment (6-mer frequency, TF over GST control) with HSF1; 1.23 fold enrichment (6-mer frequency, TF over GST control) with SPIC; 1.21 fold enrichment (6-mer frequency, TF over GST control) in the assay with ELF4; 1.1 fold enrichment (6-mer frequency, TF over GST control) with ELK4. Further, the binding signal was 1.19 fold enrichment (6-mer frequency, TF over GST control) in the assay with ETV2; 1.12 fold enrichment (6-mer frequency, TF over GST control) with ELF3; 1.16 fold enrichment (6-mer frequency, TF over GST control) in the assay with CRX; 1.13 fold enrichment (6-mer frequency, TF over GST control) in the assay with ETV1; 1.2 fold enrichment (6-mer frequency, TF over GST control) with ERF; 1.19 fold enrichment (6-mer frequency, TF over GST control) with ETV3L. Moreover, the binding signal in the assay with ETS2 was 1.24 fold enrichment (6-mer frequency, TF over GST control); with SPDEF, 1.09 fold enrichment (6-mer frequency, TF over GST control); with ETV7 it was 1.29 fold enrichment (6-mer frequency, TF over GST control); with ELF5, 1.27 fold enrichment (6-mer frequency, TF over GST control); in the assay with ETV3, 1.21 fold enrichment (6-mer frequency, TF over GST control); in the assay with ETV6, 1.19 fold enrichment (6-mer frequency, TF over GST control).
